CIT2-GFP yeast – alters CIT2-GFP fluorescence in TOR pathway yeast screen; GFP response vs DMSO, % at 10 µM; S. cerevisiae CIT2-GFP strain, flow cytometry, 3 h; 100 means same as DMSO wells; hit rate 0.065% among 320,000;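 active means GFP response relative to DMSO above a set limit, near the screen mean plus 3 SD, cut at about 150% in these data; inconclusive means Fewer than 70 cells measured for a yeast strain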;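 further: ratio of well median GFP fluorescence to mean of DMSO wells on the plate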
LAP4 TOR yeast – alters LAP4-GFP fluorescence in TOR pathway yeast screen; GFP response vs DMSO, % at 10 µM; S. cerevisiae LAP4-GFP multiplex, flow cytometry GFP, 3 h; median GFP as percent of DMSO wells; hit rate 0.34% among 320,000;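 active means GFP response vs DMSO above a set limit, about the screen mean plus 3 SD, cut at about 150% in these data; inconclusive means under 70 cell events counted for the yeast strain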
RPL19A-GFP yeast – alters RPL19A-GFP fluorescence in TOR pathway yeast screen; S. cerevisiae RPL19A-GFP strain, flow cytometry, 3 h; active compounds read low; percent response vs DMSO, % at 10 µM; hit rate 0.3% among 330,000;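 active means percent response vs DMSO below 50%; inconclusive means fewer than 70 events counted for the yeast strain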;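 further: median channel GFP fluorescence of the barcoded RPL19A-GFP strain; lower means less RPL19A-GFP as with rapamycin TOR inhibition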
AGP1-GFP MLPCN – alters AGP1-GFP fluorescence in TOR pathway yeast screen; S. cerevisiae AGP1-GFP multiplex flow cytometry, 3 h; GFP as percent of DMSO wells; GFP response vs DMSO, % at 10 µM; hit rate 0.02% among 320,000; AID 2066;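 active means GFP response relative to DMSO above a set limit, near screen average plus 3 SD, cut at about 150% in these data; inconclusive means fewer than 70 cells counted for the yeast strain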;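 further: median GFP channel fluorescence of the gated AGP1 strain per well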
MEP2-GFP yeast – modulators of TOR pathway MEP2-GFP in S. cerevisiae | hit rate 0.51% among 330,000 | S. cerevisiae MEP2-GFP strain, flow cytometry GFP, 3 h; 100% = DMSO control level | GFP response vs DMSO, % at 10 µM;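 active means GFP response versus DMSO above a set limit, roughly screen mean plus 3 SD, cut at about 180% in these data; inconclusive means fewer than 70 cells counted for a yeast strain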;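 further: median GFP fluorescence of the barcode-gated MEP2-GFP cells per well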
LAP4-GFP pick2 – reconfirmed LAP4-GFP TOR pathway modulator in yeast | S. cerevisiae LAP4-GFP strain, flow cytometry GFP, 3 h | AID 2621 | hit rate 20% among 590 | GFP response vs DMSO, % at 10 µM | shares compounds with LAP4 TOR yeast;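 active means GFP signal as percent of the solvent control above about 150%, meaning raised reporter expression, limit read from the data; inconclusive means fewer than 70 cells counted in the well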
MEP2 cherry2 – yeast MEP2-GFP modulation, second cherry pick; shares compounds with LAP4 TOR yeast; S. cerevisiae MEP2-GFP strain, flow cytometry GFP, 3 h; AID 2622; GFP response vs DMSO, % at 10 µM; hit rate 10% among 590;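 active means GFP signal above 150% of the solvent control wells, that is a rise of more than half; inconclusive means fewer than 70 yeast cells counted in the well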;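 further: median channel GFP fluorescence of all gated yeast cells per well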
RPL19A GFP CP2 – yeast RPL19A-GFP TOR reporter modulation, second cherry pick; shares compounds with LAP4 TOR yeast; S. cerevisiae RPL19A-GFP strain, flow cytometry GFP, 3 h; active compounds read low; 100% means same as DMSO wells; GFP response vs DMSO, % at 10 µM; hit rate 3% among 590; AID 2623;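 active means under 65% GFP response relative to DMSO; inconclusive means yeast strain with under 70 measured events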;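 further: median GFP channel fluorescence per well over the all cells gate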
CIT2 GFP CP2 – yeast CIT2-GFP TOR reporter modulation, second cherry pick; shares compounds with LAP4 TOR yeast; hit rate 8% among 590; GFP response vs DMSO, % at 10 µM; S. cerevisiae CIT2-GFP strain, flow cytometry GFP, 3 h; DMSO control wells read 100%;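 active means GFP response vs DMSO above about 150%, limit read from the data; inconclusive means fewer than 70 events counted for a yeast strain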;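 further: median green fluorescence per well over all gated yeast cells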
AGP1-GFP pick2 – yeast AGP1-GFP TOR reporter modulation, second cherry pick; shares compounds with LAP4 TOR yeast; S. cerevisiae AGP1-GFP strain, flow cytometry GFP, 3 h; percent response vs DMSO, % at 10 µM; 590 tested, under 10 active; AID 2643;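 active means over 150 percent of DMSO response; inconclusive means yeast strain measured with under 70 events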;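 further: median GFP channel fluorescence over all cells without mother daughter split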
s288c autofluor – yeast s288c autofluorescence artifact, counter-screen; shares compounds with LAP4 TOR yeast; S. cerevisiae s288c, 520 nm autofluorescence, flow cytometry, 3 h; active compounds read high; zero means same as solvent-only cells; fluorescence change (kMESF span) at 33 µM; 610 tested, under 10 active;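 active means fluorescence span over the dose series, or activity score, above about 33, limit read from the data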
Of the large screens only hits and unclear results are named; the others gave an inactive call (follow-up assays come after a bar, where shown). An excerpt weighted towards active compounds, which were near 0.93% of everything screened.

O=[N+]([O-])c1ccc(S(=O)(=O)c2ccccc2)nc1	LAP4 TOR yeast 177 | s288c autofluor inactive
Cc1ccc(/C=N/Nc2ncc(Cl)cc2Cl)s1	LAP4 TOR yeast 298 | s288c autofluor inactive
CC1CN(C(=O)CCC(=O)N2CCN(c3cccc(C(F)(F)F)c3)CC2)c2ccccc2O1 (stereo not drawn)	none
CCC(C)Sc1ccc([C@@H]2[C@@H]3C(=O)N(C)C(=O)[C@@H]3[C@]3(C(=O)OC)CCCCN23)cc1 (stereo partly drawn)	none
C[C@H](NC(=O)[C@@H]1CSC2c3ccccc3C(=O)N21)C(=O)NC1CCCCC1 (stereo partly drawn)	none
O=C(c1cscn1)N1CCCC(N2CCN(c3ccc(F)cc3)CC2)C1 (stereo not drawn)	none
O=C1C=C(c2ccc3ncccc3c2)C[C@@H](c2ccc(Cl)cc2)C1	LAP4 TOR yeast 151 | LAP4-GFP pick2 inactive | MEP2 cherry2 inactive | RPL19A GFP CP2 inactive | CIT2 GFP CP2 inactive | AGP1-GFP pick2 inactive
CCCNC(=O)c1onc(CSc2ccc(Cl)cc2)c1C(=O)NC(C)C	LAP4 TOR yeast 173.0 | LAP4-GFP pick2 inactive | MEP2 cherry2 inactive | RPL19A GFP CP2 inactive | CIT2 GFP CP2 inactive | AGP1-GFP pick2 inactive
Cc1cc2c(C)nc3ccccc3c2o1	none | LAP4-GFP pick2 inactive | MEP2 cherry2 inactive | RPL19A GFP CP2 inactive | CIT2 GFP CP2 inactive | AGP1-GFP pick2 inactive
CC(C)(C)C(=O)NC(=S)NNC(=O)c1sc2ccccc2c1Cl	LAP4 TOR yeast 232.7 | s288c autofluor inactive
Cc1nn(-c2ccccc2)c(C)c1NC(=O)COC(=O)/C=C/c1ccccc1	none
Cc1ccc(C)c(NC(=O)COC(=O)CCCN=C2NS(=O)(=O)c3ccccc32)c1	none
Cc1ccc(S(=O)(=O)/N=C(\Sc2ccccc2)c2ccccc2)cc1	LAP4 TOR yeast 173.6 | s288c autofluor inactive
Cc1c(Br)c(=O)oc2c(Br)c(O)c(O)cc12	none | LAP4-GFP pick2 inactive | MEP2 cherry2 inactive | RPL19A GFP CP2 inactive | CIT2 GFP CP2 inactive | AGP1-GFP pick2 inactive | s288c autofluor inactive
CN1CCN(C(=O)C2=C[C@H](c3ccccc3)C[C@H](OCc3ccc(CO)cc3)O2)CC1	none
COc1ccc(N(CC(=O)NCc2ccc(F)cc2)C(=O)CCC(=O)Nc2ccccn2)cc1	none
CC(c1ccccc1)N1C(=O)/C(=C/c2ccncc2)SC1=S (stereo not drawn)	LAP4 TOR yeast 194 | LAP4-GFP pick2 261 | MEP2 cherry2 inactive | RPL19A GFP CP2 inactive | CIT2 GFP CP2 inactive | AGP1-GFP pick2 inactive | s288c autofluor inactive
O=C(c1ccncc1)N1CCN(S(=O)(=O)c2ccc(F)cc2)CC1	none
CN(CC(=O)NCCc1ccccc1)S(=O)(=O)c1cccs1	none
C#CCOCCOCCOCCNc1nc(N2CCN(C(=O)CCCCCCCCCCNC(=O)[C@H](CCCCN)n3cc(CCO)nn3)CC2)nc(N2CCN(C(=O)CCCCCCCCCCNC(=O)[C@H](CCCN=C(N)N)n3cc(C[C@@H](C)CC)nn3)CC2)n1	LAP4 TOR yeast 200.7 | LAP4-GFP pick2 inactive | MEP2 cherry2 174.7 | RPL19A GFP CP2 inactive | CIT2 GFP CP2 inactive | AGP1-GFP pick2 inactive | s288c autofluor inactive
N#Cc1ccc(-c2nc3ccc(Br)cc3c(=O)n2O)cc1	none
CCN1/C(=C/C(C)=C/c2sc3ccccc3[n+]2CC)Sc2ccccc21	LAP4 TOR yeast 188 | s288c autofluor inactive
N#C/C(=C\c1ccccn1)c1nc2ccccc2s1	LAP4 TOR yeast 634, AGP1-GFP MLPCN 166, MEP2-GFP yeast 752 (no result: CIT2-GFP yeast) | s288c autofluor 33
COC(=O)CCC(=O)OC1(C)C(=O)C=C2C=C(c3ccsc3)OC=C2C1=O (stereo not drawn)	none
CCOC(=O)N1CCc2c(sc(NC(=O)c3ccc(Cl)s3)c2C(N)=O)C1	LAP4 TOR yeast 183 | LAP4-GFP pick2 inactive | MEP2 cherry2 inactive | RPL19A GFP CP2 inactive | CIT2 GFP CP2 inactive | AGP1-GFP pick2 inactive
CC1=NOC(=O)/C1=C\c1ccc(-c2cc(Cl)ccc2Cl)o1	LAP4 TOR yeast 167 | s288c autofluor inactive
Cc1ccccc1NC(=O)NC1(C(=O)N2CCC(C(N)=O)CC2)CCCCC1	none
Cc1ccccc1C(=O)NNC(=S)NC(=O)c1ccc(Cl)cc1Cl	LAP4 TOR yeast 182 | s288c autofluor inactive
CSCC[C@H](NC(=O)Cc1c(C)c2cc3c4c(oc3cc2oc1=O)CCCC4)C(=O)O	none
Cc1ccc(NC(=O)c2cc(N3C(=O)C=CC3=O)ccc2Cl)cc1C	none | LAP4-GFP pick2 156 | MEP2 cherry2 168 | RPL19A GFP CP2 inactive | CIT2 GFP CP2 inactive | AGP1-GFP pick2 inactive | s288c autofluor inactive
C/C(=N\NS(=O)(=O)c1ccc([N+](=O)[O-])cc1)c1ccc(NC(=O)c2ccco2)cc1	none | LAP4-GFP pick2 inactive | MEP2 cherry2 inactive | RPL19A GFP CP2 inactive | CIT2 GFP CP2 inactive | AGP1-GFP pick2 inactive
O=S1(=O)N=C2CCCN2C(c2ccc(F)cc2)N1 (stereo not drawn)	none
CCCC/C=C/C(NC(=O)c1ccc(C(=O)OC)cc1)c1ccccc1 (stereo not drawn)	none
COC(=O)c1ccc(COC(=O)CNC(=O)c2ccc(C)s2)cc1	none
Cc1cc(=O)n2c3c(sc2n1)C(=O)N(Cc1ccccc1)C3=O	LAP4 TOR yeast 194 | s288c autofluor inactive
Cc1ccc(N2CC(C(=O)N3CCOCC3)CC2=O)cc1Cl (stereo not drawn)	none
Cc1ccccc1[C@@]1(C)ON(c2ccccc2C(F)(F)F)C1=O	none | LAP4-GFP pick2 inactive | MEP2 cherry2 inactive | RPL19A GFP CP2 inactive | CIT2 GFP CP2 inactive | AGP1-GFP pick2 inactive | s288c autofluor inactive
COc1cc(/C=N/NC(=O)c2cc(-c3cccc(OC(C)C)c3)nc3ccccc23)ccc1O	none
COc1ccc(NC(=O)CC(=O)Nc2ccc(OC)cc2OC)c(OC)c1	none
CCCS(=O)(=O)N1CCc2ccc(NC(=O)C3CCCO3)cc2C1 (stereo not drawn)	none
O=C1N(c2ccccc2C(F)(F)F)O[C@]1(c1ccccc1)C1CCCC1	none | LAP4-GFP pick2 inactive | MEP2 cherry2 inactive | RPL19A GFP CP2 inactive | CIT2 GFP CP2 inactive | AGP1-GFP pick2 inactive | s288c autofluor inactive
CCOc1ccccc1/C=C(\C#N)C(=O)NC1CC1	none
CCc1noc(N)c1C(=O)Nc1ccc(Cl)cc1	none
COCCn1c(=N)c(C(=O)NCCc2ccccc2)cc2c(=O)n3cccc(C)c3nc21	none
COc1ccc(CCNC2=C(Cl)C(=O)N(CCc3ccccc3)C2=O)cc1OC	none | s288c autofluor inactive
COc1ccc(CCNC(=O)CN2c3cccc4cccc(c34)S2(=O)=O)cc1OC	none

Screening results as filed in PubChem.
